Experimental data published in the supplement of paper PMC10849652.
Of roughly 8,800 targets only a part is listed; those with a hit were picked by preference. About 0.5% of all pairs of compound and target were hits. Unmarked numbers belong to inactive results.

What was measured:
Assay in all cases: log2 fold change, soluble protein after heating vs DMSO (PISA); higher = thermal stabilisation; K562 lysate, 10 uM; active = over 0.2 and 3.5 SD of the protein, either way, in both replicates (recomputed)
[1] = compound: NCC(=O)Nc1ccc(-n2nc(C(F)(F)F)cc2-c2ccc3c(ccc4ccccc43)c2)cc1
Method in brief: (§1)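 Soluble protein was defined as the supernatant remaining after 21,000xg for 90 min, following pooling of heated aliquots and adjustment to 0.5% NP-40 at 4°C. Before that, crude K562 extract at 1 mg/mL protein in PBS pH 7.4 with 1 mM MgCl2 was treated with 10 μM compound for 30 min and heated for 3 min across 48°C-58°C. Quantification used TMTpro 16plex LC-MS/MS with channel sums equalised, and values are log-two fold changes in thermal stability relative to solvent controls from duplicates.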

[2] = compound: O=C(CCCCCCC(=O)Nc1ccccc1)NO [vorinostat]
Method in brief: as §1

[3] = compound: O=C(O)c1ccc2c(c1)nc(Nc1cccc(Cl)c1)c1ccncc12 [silmitasertib]
Method in brief: as §1

[4] = compound: O=C1NC(=O)C(c2cnc3ccccn23)=C1c1cn2c3c(cc(F)cc13)CN(C(=O)N1CCCCC1)CC2
Method in brief: as §1

[5] = compound: c1cn2cc(-c3ccc4cn[nH]c4c3)nc(Nc3ccc(N4CCOCC4)cc3)c2n1 [entospletinib]
Method in brief: as §1

Sequence of UniProt O95674 (O95674 whole entry, looked up): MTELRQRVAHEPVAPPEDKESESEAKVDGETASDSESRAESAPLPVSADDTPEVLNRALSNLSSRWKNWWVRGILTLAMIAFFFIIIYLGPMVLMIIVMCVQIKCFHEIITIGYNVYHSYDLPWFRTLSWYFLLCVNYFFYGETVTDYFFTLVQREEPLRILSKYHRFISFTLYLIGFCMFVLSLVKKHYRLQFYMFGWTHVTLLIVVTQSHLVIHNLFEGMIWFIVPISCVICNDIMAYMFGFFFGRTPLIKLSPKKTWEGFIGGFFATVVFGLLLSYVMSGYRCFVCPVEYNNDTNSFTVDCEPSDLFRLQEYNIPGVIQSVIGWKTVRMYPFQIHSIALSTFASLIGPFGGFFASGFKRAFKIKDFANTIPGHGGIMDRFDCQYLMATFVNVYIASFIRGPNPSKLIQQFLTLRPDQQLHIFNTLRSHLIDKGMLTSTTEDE
Sequence of UniProt Q86WA6 (Q86WA6 whole entry, looked up): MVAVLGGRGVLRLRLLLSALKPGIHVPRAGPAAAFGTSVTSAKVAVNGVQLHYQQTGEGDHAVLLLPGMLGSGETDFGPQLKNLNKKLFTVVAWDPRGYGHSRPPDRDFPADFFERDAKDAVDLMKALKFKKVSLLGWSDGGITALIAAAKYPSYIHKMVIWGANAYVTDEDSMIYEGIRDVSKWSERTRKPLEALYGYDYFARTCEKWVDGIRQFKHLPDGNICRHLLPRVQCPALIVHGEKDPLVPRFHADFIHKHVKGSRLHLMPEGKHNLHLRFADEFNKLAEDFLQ
Sequence of UniProt Q86WJ1 (Q86WJ1 whole entry, looked up): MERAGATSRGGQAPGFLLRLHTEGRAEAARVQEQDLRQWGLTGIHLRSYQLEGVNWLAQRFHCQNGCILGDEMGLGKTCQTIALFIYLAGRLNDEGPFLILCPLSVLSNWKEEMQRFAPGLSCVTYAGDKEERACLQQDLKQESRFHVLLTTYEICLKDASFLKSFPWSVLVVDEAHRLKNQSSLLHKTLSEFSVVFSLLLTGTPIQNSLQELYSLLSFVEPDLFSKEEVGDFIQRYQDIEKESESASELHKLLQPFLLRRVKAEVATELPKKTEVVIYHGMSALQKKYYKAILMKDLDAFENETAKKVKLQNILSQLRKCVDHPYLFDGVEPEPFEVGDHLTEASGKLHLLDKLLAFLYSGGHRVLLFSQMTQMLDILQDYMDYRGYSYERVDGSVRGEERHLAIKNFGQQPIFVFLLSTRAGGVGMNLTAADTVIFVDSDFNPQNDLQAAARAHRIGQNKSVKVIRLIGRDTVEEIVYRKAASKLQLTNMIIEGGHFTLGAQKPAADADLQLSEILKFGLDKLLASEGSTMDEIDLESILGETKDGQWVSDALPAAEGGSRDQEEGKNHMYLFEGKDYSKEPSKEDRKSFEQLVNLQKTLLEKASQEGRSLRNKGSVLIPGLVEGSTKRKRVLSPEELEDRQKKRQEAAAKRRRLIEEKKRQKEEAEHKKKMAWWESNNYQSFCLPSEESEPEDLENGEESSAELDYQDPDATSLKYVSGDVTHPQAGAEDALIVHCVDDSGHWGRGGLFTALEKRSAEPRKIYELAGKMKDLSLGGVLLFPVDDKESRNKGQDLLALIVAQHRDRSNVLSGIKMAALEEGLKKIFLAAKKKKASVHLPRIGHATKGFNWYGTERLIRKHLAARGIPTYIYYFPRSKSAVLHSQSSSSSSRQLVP
Sequence of UniProt Q9Y6K0 (Q9Y6K0 whole entry, looked up): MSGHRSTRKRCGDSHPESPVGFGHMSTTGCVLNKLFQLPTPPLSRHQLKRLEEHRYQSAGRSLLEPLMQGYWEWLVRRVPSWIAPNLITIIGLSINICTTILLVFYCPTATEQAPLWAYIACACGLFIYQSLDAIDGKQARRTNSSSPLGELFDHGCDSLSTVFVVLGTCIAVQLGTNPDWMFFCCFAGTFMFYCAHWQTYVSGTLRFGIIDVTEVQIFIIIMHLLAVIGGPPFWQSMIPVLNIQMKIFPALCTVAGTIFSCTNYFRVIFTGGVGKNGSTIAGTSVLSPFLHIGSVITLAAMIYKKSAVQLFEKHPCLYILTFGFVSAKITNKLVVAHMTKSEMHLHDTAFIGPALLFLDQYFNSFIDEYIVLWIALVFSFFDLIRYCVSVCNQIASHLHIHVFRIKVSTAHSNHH
Sequence of UniProt Q9NW68 (Q9NW68 whole entry, looked up): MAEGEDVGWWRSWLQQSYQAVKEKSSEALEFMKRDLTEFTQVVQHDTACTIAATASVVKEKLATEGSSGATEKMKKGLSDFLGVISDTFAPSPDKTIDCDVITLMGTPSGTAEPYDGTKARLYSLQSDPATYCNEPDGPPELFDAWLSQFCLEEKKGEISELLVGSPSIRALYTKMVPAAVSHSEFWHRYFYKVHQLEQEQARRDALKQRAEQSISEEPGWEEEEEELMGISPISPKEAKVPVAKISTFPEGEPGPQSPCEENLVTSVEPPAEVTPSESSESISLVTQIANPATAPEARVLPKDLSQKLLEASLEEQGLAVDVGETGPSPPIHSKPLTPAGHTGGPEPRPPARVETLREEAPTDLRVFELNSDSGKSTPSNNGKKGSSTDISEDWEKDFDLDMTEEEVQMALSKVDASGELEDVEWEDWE
Sequence of UniProt O60566 (O60566 whole entry, looked up): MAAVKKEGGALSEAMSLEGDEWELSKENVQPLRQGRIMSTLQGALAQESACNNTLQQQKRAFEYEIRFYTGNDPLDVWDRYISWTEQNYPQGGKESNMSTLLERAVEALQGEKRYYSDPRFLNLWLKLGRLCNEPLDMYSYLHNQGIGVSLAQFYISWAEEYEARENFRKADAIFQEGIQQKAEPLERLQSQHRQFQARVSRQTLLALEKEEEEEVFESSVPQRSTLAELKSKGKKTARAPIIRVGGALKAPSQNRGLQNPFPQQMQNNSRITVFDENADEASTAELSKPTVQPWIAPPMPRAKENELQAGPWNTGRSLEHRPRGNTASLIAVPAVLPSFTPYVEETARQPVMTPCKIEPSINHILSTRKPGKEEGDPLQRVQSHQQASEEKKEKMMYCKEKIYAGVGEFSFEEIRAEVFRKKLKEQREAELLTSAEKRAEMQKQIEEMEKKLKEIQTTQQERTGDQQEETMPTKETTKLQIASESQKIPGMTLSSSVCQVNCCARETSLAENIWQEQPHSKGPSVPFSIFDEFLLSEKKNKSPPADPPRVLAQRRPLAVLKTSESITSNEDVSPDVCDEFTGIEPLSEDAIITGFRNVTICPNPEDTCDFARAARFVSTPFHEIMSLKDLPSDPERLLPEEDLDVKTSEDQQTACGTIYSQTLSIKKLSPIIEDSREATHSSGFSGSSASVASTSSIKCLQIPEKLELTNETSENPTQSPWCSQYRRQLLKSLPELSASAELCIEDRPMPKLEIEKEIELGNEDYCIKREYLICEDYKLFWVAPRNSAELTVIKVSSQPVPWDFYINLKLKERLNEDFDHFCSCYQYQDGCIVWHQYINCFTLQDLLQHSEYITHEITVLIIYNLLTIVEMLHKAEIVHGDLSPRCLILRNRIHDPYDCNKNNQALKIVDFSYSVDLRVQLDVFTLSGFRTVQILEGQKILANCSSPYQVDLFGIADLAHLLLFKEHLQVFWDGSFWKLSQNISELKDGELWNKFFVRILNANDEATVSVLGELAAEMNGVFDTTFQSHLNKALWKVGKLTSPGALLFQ
Sequence of UniProt Q8NDD1 (Q8NDD1 whole entry, looked up): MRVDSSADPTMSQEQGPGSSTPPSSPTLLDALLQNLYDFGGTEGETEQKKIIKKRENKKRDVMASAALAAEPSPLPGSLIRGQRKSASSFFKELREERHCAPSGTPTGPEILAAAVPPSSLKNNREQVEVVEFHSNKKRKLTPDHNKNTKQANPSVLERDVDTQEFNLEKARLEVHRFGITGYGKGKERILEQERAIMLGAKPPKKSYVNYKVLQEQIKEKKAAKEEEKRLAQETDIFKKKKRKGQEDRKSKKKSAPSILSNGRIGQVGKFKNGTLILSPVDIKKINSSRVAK
Sequence of UniProt Q14012 (Q14012 whole entry, looked up): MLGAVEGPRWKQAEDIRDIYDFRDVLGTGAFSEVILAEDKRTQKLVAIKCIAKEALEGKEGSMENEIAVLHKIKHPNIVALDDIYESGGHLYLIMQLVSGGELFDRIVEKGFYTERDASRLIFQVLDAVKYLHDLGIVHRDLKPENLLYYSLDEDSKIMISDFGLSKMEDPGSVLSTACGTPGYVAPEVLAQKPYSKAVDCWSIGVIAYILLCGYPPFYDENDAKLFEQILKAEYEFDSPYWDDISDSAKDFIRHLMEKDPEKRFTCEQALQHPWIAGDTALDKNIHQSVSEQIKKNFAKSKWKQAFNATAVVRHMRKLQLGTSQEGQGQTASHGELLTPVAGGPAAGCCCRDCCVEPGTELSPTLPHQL
Sequence of UniProt O95429 (O95429 whole entry, looked up): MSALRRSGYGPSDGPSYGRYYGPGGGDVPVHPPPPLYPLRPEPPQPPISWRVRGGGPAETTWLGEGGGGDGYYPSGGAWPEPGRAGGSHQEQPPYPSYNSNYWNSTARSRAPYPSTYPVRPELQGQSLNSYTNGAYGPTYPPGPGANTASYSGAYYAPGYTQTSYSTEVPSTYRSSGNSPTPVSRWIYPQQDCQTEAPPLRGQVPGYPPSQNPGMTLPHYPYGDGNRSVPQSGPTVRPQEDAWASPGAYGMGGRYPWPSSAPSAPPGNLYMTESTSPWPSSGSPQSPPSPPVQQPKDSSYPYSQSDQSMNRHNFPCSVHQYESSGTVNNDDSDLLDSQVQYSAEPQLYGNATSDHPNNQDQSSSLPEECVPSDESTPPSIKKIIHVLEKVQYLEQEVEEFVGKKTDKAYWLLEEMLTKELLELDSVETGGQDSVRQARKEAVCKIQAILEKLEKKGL
Sequence of UniProt P42574 (P42574 whole entry, looked up): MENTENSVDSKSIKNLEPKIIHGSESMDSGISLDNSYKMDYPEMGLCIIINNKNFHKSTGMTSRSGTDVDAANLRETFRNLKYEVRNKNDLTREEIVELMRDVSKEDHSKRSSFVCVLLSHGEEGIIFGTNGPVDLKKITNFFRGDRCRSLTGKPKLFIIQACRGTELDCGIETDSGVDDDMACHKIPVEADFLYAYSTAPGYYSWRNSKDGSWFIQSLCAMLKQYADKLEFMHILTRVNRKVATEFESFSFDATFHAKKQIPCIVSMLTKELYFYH

| Target | log2 fold change [1] | log2 fold change [2] | log2 fold change [3] | log2 fold change [4] | log2 fold change [5] |
| --- | --- | --- | --- | --- | --- |
| CHD3 isoform 3 (UniProt Q12873) | 0.022 | -0.316 (active) | 0.032 | -0.004 | 0.002 |
| C8orf37 (UniProt Q96NL8) | 0.206 | 0.084 | 0.044 | 0.008 | -0.035 |
| CFDP1 (UniProt Q9UEE9) | -0.009 | 0.095 | -0.05 | -0.078 | -0.012 |
| C2CD5 isoform 3 (UniProt Q86YS7) | 0.01 | 0.086 | -0.059 | 0.049 | 0.009 |
| ATAD1 (UniProt Q8NBU5) | -0.047 | -0.617 (active) | 0.021 | 0.002 | 0.008 |
| CD63 (UniProt P08962) | -0.1 | 0.123 | -0.039 | -0.173 | 0.077 |
| ATP2B4 (UniProt P23634) | -0.026 | -0.042 | -0.003 | -0.079 | -0.042 |
| CHAC2 (UniProt Q8WUX2) | -0.158 | 0.066 | -0.02 | -0.012 | -0.052 |
| CDK5RAP1 (UniProt Q96SZ6) | 0.011 | 0.036 | -0.07 | 0.016 | 0.029 |
| CAMK2G isoform 8 (UniProt Q13555) | -0.044 | -0.208 | 0.087 | 0.084 | 0.004 |
| BSDC1 (UniProt Q9NW68) | -0.073 | 0.13 | -0.018 | 0.024 | -0.002 |
| CHD1L (UniProt Q86WJ1) | 0.01 | -0.277 (active) | 0.015 | 0.164 | 0.046 |
| BCL2L12 (UniProt Q9HB09) | 0.031 | -0.033 | 0.1 | -0.085 | -0.129 |
| CCAR2 (UniProt Q8N163) | 0.01 | -0.399 (active) | 0.002 | -0.02 | 0.02 |
| CDS2 (UniProt O95674) | 0.007 | 0.093 | 0.024 | -0.065 | -0.028 |
| CDC123 (UniProt O75794) | -0.064 | -0.019 | 0.015 | -0.032 | 0.043 |
| BCKDK (UniProt O14874) | -0.01 | 0.025 | 0.052 | -0.271 (active) | -0.053 |
| ATXN2 (UniProt F8WB05) | 0.013 | 0.011 | 0.271 | 0.115 | -0.016 |
| CDK11B (UniProt P21127) | 0.009 | -0.115 | 0.065 | -0.023 | 0.255 (active) |
| BAG4 (UniProt O95429) | -0.013 | 0.03 | -0.067 | -0.025 | 0.007 |
| BCR (UniProt P11274) | 0.012 | -0.267 (active) | 0.005 | 0.001 | -0.009 |

| Target | log2 fold change [1] | log2 fold change [2] | log2 fold change [3] | log2 fold change [4] | log2 fold change [5] |
| --- | --- | --- | --- | --- | --- |
| ATRIP (UniProt Q8WXE1) | -0.088 | -0.28 | 0.229 | 0.039 | -0.009 |
| CEP76 (UniProt Q8TAP6) | -0.1 | -0.055 | 0.027 | -0.051 | 0.039 |
| CEPT1 (UniProt Q9Y6K0) | -0.037 | 0.103 | -0.016 | 0.029 | -0.016 |
| C5orf51 (UniProt A6NDU8) | 0.042 | -0.501 (active) | 0.036 | -0.003 | 0.015 |
| CCNK isoform 4 (UniProt O75909) | 0.032 | 0.093 | -0.007 | -0.051 | -0.002 |
| BPHL (UniProt Q86WA6) | -0.093 | 0.143 | 0.049 | -0.006 | 0.028 |
| BUB1B isoform 3 (UniProt O60566) | 0.004 | -0.376 (active) | 0.015 | 0.006 | 0.013 |
| CAMK1 (UniProt Q14012) | -0.13 | 0.027 | -0.059 | 0.062 | 0.115 |
| CCNYL1 (UniProt Q8N7R7) | -0.013 | -0.674 (active) | 0.079 | 0.019 | -0.005 |
| ATP13A1 (UniProt Q9HD20) | -0.009 | -0.094 | 0.03 | -0.02 | -0.03 |
| C1orf131 isoform 5 (UniProt Q8NDD1) | 0.059 | -0.445 (active) | -0.025 | 0.039 | -0.013 |
| ATG7 (UniProt O95352) | 0.008 | -0.47 (active) | 0.005 | -0.005 | 0.001 |
| CALM2 (UniProt P0DP24) | 0.008 | -0.027 | 0.064 | -0.121 | -0.048 |
| CDAN1 (UniProt Q8IWY9) | 0.019 | -0.326 (active) | 0.05 | 0.056 | -0.006 |
| ATG13 isoform 2 (UniProt O75143) | 0.01 | 0.051 | -0.01 | 0.024 | -0.008 |
| C12orf45 (UniProt Q8N5I9) | 0.063 | 0.012 | -0.059 | -0.027 | 0 |
| CBFA2T3 (UniProt O75081) | -0.004 | -0.4 (active) | 0.009 | -0.019 | -0.012 |
| CDC16 (UniProt Q13042) | -0.068 | -0.265 (active) | 0.023 | -0.006 | -0.015 |
| BCORL1 isoform 3 (UniProt Q5H9F3) | 0.177 | -0.004 | -0.093 | 0.213 | -0.018 |
| CASP3 (UniProt P42574) | -0.031 | 0.058 | -0.02 | 0.007 | -0.027 |
| CDKN2AIP (UniProt Q9NXV6) | -0.005 | 0.072 | -0.037 | -0.022 | 0.013 |
